According to PubChem BioAssay AID1626 (SRMLSC, 2009):
About 2,000 (0.91%) of roughly 220,000 compounds were called active. About 2% were inconclusive and are not listed. Only a sample is shown. Entries with a potency or affinity are not part of this list. Unmarked numbers belong to inactive results. Cut-off read from the data, not from the text of the source: inconclusive = inhibition above about 80% without an active follow-up result; inactive = below that; test concentration not stated here.

assay: M. tuberculosis H37Rv growth inhibitors, H37Rv strain (AID 1626); settings: stronger effect = higher value, concentration not given here;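 note: bacteria incubated seven days before Alamar blue readout; 0% = bacteria only wells and 100% = bacteria with antibiotic wells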

Question: For `Cc1cc(C)cc(OCC(=O)OC/C(O)=C(\C#N)c2nc3ccccc3[nH]2)c1`, which inhibition is on record?
Answer: 13%

Question: For `CC(C)C(=O)OC/C(O)=C(\C#N)c1nc2ccccc2[nH]1`, which inhibition is on record?
Answer: -0.61%

Question: For `Cc1cc(Br)ccc1SCC(=O)OC/C(O)=C(\C#N)c1nc2ccccc2[nH]1`, which inhibition is on record?
Answer: 77.9%

Question: Which inhibition does the source give for `N#C/C(=C(/O)COC(=O)CSc1ccc(Cl)cc1)c1nc2ccccc2[nH]1` here?
Answer: 76.2%

Question: With `Cc1cccc(C)c1OCC(=O)OC/C(O)=C(\C#N)c1nc2ccccc2[nH]1` as the compound, how does the inhibition read?
Answer: 3.83%

Question: With `COCC(=O)OC/C(O)=C(\C#N)c1nc2ccccc2[nH]1` as the compound, how does the inhibition read?
Answer: 43.4%

Question: For `Cc1ccccc1NC(=O)Cc1nnc(SCc2ccc(Cl)c(Cl)c2)n1C`, which inhibition is on record?
Answer: -3.35%

Question: Which inhibition does the source give for `COc1cccc(C(=O)NNC(=S)NC2CCCCC2)c1` here?
Answer: 4.93%

Question: Which inhibition does the source give for `CCCn1c(SCC(=O)Nc2ccccc2C(=O)OC)nc2c1c(=O)n(C)c(=O)n2C` here?
Answer: 0.72%

Question: Which inhibition does the source give for `O=C(CCl)NCc1c(Cl)cccc1-n1cccc1` here?
Answer: -3.53%

Question: Which inhibition does the source give for `COCCOC(=O)c1c(NC(=O)CN2c3ccccc3CC2C)sc(C(N)=O)c1C` (stereo unspecified) here?
Answer: 6.79%

Question: With `O=C(COC(=O)c1cccc(Cl)c1Cl)NCCN1C(=O)CSC1=O` as the compound, how does the inhibition read?
Answer: -1.16%

Question: With `O=S(=O)(c1cc(Cl)ccc1Br)N1CCCCC1` as the compound, how does the inhibition read?
Answer: 3.97%

Question: With `CCOC(=O)N1CCC(Nc2nc3ccccc3n3cnnc23)CC1` as the compound, how does the inhibition read?
Answer: 4.5%

Question: With `Cc1ccc(-c2c[n+](CC(=O)Nc3c(C)cccc3C)c3n2CCC3)cc1` as the compound, how does the inhibition read?
Answer: -1.5%

Question: For `Cc1ccc(NC(=O)C[n+]2cc(-c3ccc(C)cc3)n3c2CCC3)cc1`, which inhibition is on record?
Answer: 0.55%

Question: Which inhibition does the source give for `O=C(C[n+]1cc(-c2ccccc2)n2c1CCC2)Nc1nc(-c2ccccc2)cs1` here?
Answer: 77.8%

Question: Which inhibition does the source give for `Cc1ccc(-c2csc(NC(=O)C[n+]3cc(-c4ccccc4)n4c3CCC4)n2)cc1` here?
Answer: 75.7%

Question: With `CC(C)(CO)NCc1ccc(Br)cc1` as the compound, how does the inhibition read?
Answer: 1.99%

Question: With `C/C(=N/NC(=O)CN1CCN(Cc2ccccc2Cl)CC1)c1ccco1` as the compound, how does the inhibition read?
Answer: -5.99%

Question: For `CNC(=O)COC(=O)/C=C/c1ccco1`, which inhibition is on record?
Answer: -4.68%

Question: Which inhibition does the source give for `COC(=O)C1CC(=O)N(Cc2ccccc2)C1` (stereo unspecified) here?
Answer: -1.62%

Question: For `COc1ccc(C2C(C(=O)OCC(=O)NC(C)(C)C)CCC(=O)N2c2ccc(C)cc2)cc1OC` (stereo unspecified), which inhibition is on record?
Answer: 70.3%

Question: For `CCOC(=O)c1c(NC(=O)C(=O)N/N=C/c2ccc(OCC)cc2)sc2c1CCCCC2`, which inhibition is on record?
Answer: 2.16%

Question: For `O=C(Cc1sc(-c2ccccc2Cl)nc1-c1ccccc1)Nc1ccc(F)cc1`, which inhibition is on record?
Answer: -0.94%

Question: Which inhibition does the source give for `CC(C)CCN1C(=O)c2ccc(C(=O)NCc3ccco3)cc2C1=O` here?
Answer: 4.17%

Question: Which inhibition does the source give for `COc1cc(C2NCCc3c2[nH]c2ccccc32)ccc1OC(C)C` (stereo unspecified) here?
Answer: 1.05%

Question: Which inhibition does the source give for `COc1ccc(C2NCCc3c2[nH]c2ccccc32)cc1CN1CCc2cc(OC)c(OC)cc2C1C` (stereo unspecified) here?
Answer: 4.52%

Question: With `Cc1ccc(N(CC(=O)NCCSc2nc3ccccc3s2)S(=O)(=O)c2ccccc2)c(C)c1` as the compound, how does the inhibition read?
Answer: 9.8%

Question: Which inhibition does the source give for `COC(=O)c1ccc(/C=C(\C#N)c2nc3ccccc3s2)cc1` here?
Answer: 3.69%

Question: For `CNC(=O)Nc1cccc2cccnc12`, which inhibition is on record?
Answer: -8.8%

Question: Which inhibition does the source give for `Cc1ccc(S(=O)(=O)Nc2cccc3cccnc23)cc1` here?
Answer: -2.94%

Question: Which inhibition does the source give for `CN(CCc1ccccn1)C(=S)Nc1ccc(Cl)c(Cl)c1` here?
Answer: 3.62%

Question: Which inhibition does the source give for `COc1ccc(NS(=O)(=O)c2cnc[nH]2)cc1` here?
Answer: 5.45%

Question: Which inhibition does the source give for `Cc1[nH]n(-c2ccccc2)c(=O)c1C(=O)c1ccc(Cl)cc1` here?
Answer: -3.87%

Question: For `Cc1[nH]n(-c2ccccc2)c(=O)c1C(=O)c1ccccc1`, which inhibition is on record?
Answer: -0.23%

Question: With `CCn1c(=O)c(=O)[nH]c2cc(C(=O)N3CCN(c4ccccc4F)CC3)ccc21` as the compound, how does the inhibition read?
Answer: 7.44%

Question: With `Nc1ccc(C(=O)OCC(=O)N2c3ccccc3Sc3ccccc32)cc1[N+](=O)[O-]` as the compound, how does the inhibition read?
Answer: -1.19%

Question: Which inhibition does the source give for `Cc1ccc(N=Cc2c(O)n(-c3nccs3)c(=O)c3ccccc23)cc1` here?
Answer: -4.95%

Question: With `Cc1cccc(C)c1N=Cc1c(O)n(-c2nccs2)c(=O)c2ccccc12` as the compound, how does the inhibition read?
Answer: 2.79%

Question: Which inhibition does the source give for `Clc1ccc(Cl)c(-c2ccc(/C=N/c3ncn[nH]3)o2)c1` here?
Answer: 6.69%

Question: For `Cc1cc(C(=O)N/N=C/c2ccc(-c3ccc(C)c(Cl)c3)o2)n[nH]1`, which inhibition is on record?
Answer: 56.6%

Question: With `COc1cccc(CN(C)Cc2nc3cc(C(F)(F)F)ccc3c(=O)[nH]2)c1` as the compound, how does the inhibition read?
Answer: 4.79%

Question: For `CSc1ccc(CN(C)Cc2nc3cc(C(F)(F)F)ccc3c(=O)[nH]2)cc1`, which inhibition is on record?
Answer: 91.3%

Question: Which inhibition does the source give for `CC(C)C(=O)NNC(=O)c1c(O)c2ccccc2[nH]c1=O` here?
Answer: -10.7%

Question: For `Cc1cc(C)n(-c2ncc3c(n2)N(CCO)CCOC3=O)n1`, which inhibition is on record?
Answer: 10.4%

Question: Which inhibition does the source give for `N#Cc1ccc(/C=C/C(=O)O)cc1` here?
Answer: -0.8%

Question: For `CN(C)c1ccc(/C=C/C(=O)c2cccnc2)cc1`, which inhibition is on record?
Answer: 3.22%

Question: For `O=C(/C=C/c1ccccc1Cl)c1cccnc1`, which inhibition is on record?
Answer: -7.55%

Question: Which inhibition does the source give for `O=C(/C=C/c1cccnc1)c1ccc(O)cc1` here?
Answer: -0.25%

Question: With `O=C(/C=C/c1ccccc1)c1ccccc1` as the compound, how does the inhibition read?
Answer: 10.5%

Question: Which inhibition does the source give for `CCN(CC)c1ccc(/C=C/C(=O)c2cccnc2)cc1` here?
Answer: 16.5%

Question: Which inhibition does the source give for `O=C(/C=C/c1cccc(O)c1)c1cccnc1` here?
Answer: 53.2%

Question: Which inhibition does the source give for `O=C(/C=C/c1ccc([N+](=O)[O-])cc1)c1cccnc1` here?
Answer: 11.1%

Question: With `CC(C)(C)CC(C)(C)NC(=S)NC1CCN(Cc2ccccc2)CC1` as the compound, how does the inhibition read?
Answer: -15.9%

Question: With `Cc1ccc(NC(=S)Nc2cccc(-c3n[nH]c(=S)o3)c2)cc1` as the compound, how does the inhibition read?
Answer: 10.2%

Question: Which inhibition does the source give for `O=C(COC(=O)/C=C/c1ccc(Cl)cc1)NCCC1=CCCCC1` here?
Answer: -4.53%

Question: With `Cc1cccc(C(=O)NCC2CCCO2)c1` (stereo unspecified) as the compound, how does the inhibition read?
Answer: -2.3%

Question: With `Cc1ccc(CNC(=O)C(=O)NCC2OCCN2S(=O)(=O)c2cccs2)cc1` (stereo unspecified) as the compound, how does the inhibition read?
Answer: -2.36%

Question: With `CCOC(=O)c1c[nH]n(-c2ccc(C)cc2)c1=O` as the compound, how does the inhibition read?
Answer: -7.4%

Question: With `Cc1onc(-c2ccccc2Cl)c1C(=O)Nc1ncn[nH]1` as the compound, how does the inhibition read?
Answer: 6.99%

Question: Which inhibition does the source give for `CCOC(=O)C1CCCN(Cc2cc(Br)c(OC)cc2OC)C1` (stereo unspecified) here?
Answer: 1.19%

Question: With `Cc1cc(C(=O)N(CCC#N)Cc2cccs2)no1` as the compound, how does the inhibition read?
Answer: -6.57%

Question: With `CCOc1ccc(C(C)NC(=O)C2CCC2)cc1` (stereo unspecified) as the compound, how does the inhibition read?
Answer: 1.59%

Question: With `COCc1nnc(SCC(=O)NCc2ccccc2)n1-c1ccccc1` as the compound, how does the inhibition read?
Answer: -6.68%

Question: With `COc1ccccc1NC(=O)C1=C(C)NC2=C(C(=O)CCC2)C1c1ccc2c(c1)OCO2` (stereo unspecified) as the compound, how does the inhibition read?
Answer: -0.94%

Question: Which inhibition does the source give for `O=C(/C=C/c1ccc(Cl)c([N+](=O)[O-])c1)Nc1cccnc1` here?
Answer: -11.5%

Question: Which inhibition does the source give for `O=C(/C=C/c1ccc(Cl)c([N+](=O)[O-])c1)NCc1cccnc1` here?
Answer: 2.22%

Question: With `Cc1nc(C(=O)Nc2ccc(F)cc2)nn1-c1ccc([N+](=O)[O-])cc1` as the compound, how does the inhibition read?
Answer: -5.91%

Question: Which inhibition does the source give for `CCC1(C)Cc2ccccc2C(Nc2c(C)n(C)n(-c3ccccc3)c2=O)=N1` (stereo unspecified) here?
Answer: -6.85%

Question: With `Cc1nc(-c2cccc(NC(=O)C3CCCCC3)c2)cs1` as the compound, how does the inhibition read?
Answer: -1.02%

Question: For `COc1ccccc1Nc1nc(-c2ccc3c(c2)NC(=O)CO3)cs1`, which inhibition is on record?
Answer: -3.16%

Question: For `COc1cccc(-c2nc(-c3ccc4c(c3)NC(=O)CO4)cs2)c1`, which inhibition is on record?
Answer: 22.4%

Question: For `CCC(C(=O)Nc1cc(Cl)c(OC)cc1OC)c1ccccc1` (stereo unspecified), which inhibition is on record?
Answer: -3.66%

Question: For `CC(=O)OC(C(=O)Nc1ccccc1)C(C)S(=O)(=O)c1ccccc1` (stereo unspecified), which inhibition is on record?
Answer: -4.23%

Question: For `O=C(Nc1ccccc1Cl)O/N=C/c1ccncc1`, which inhibition is on record?
Answer: -1.05%

Question: For `CC(C)C(=O)Nc1ccc(C(=O)NNC(=O)NC2CCCCC2)cc1`, which inhibition is on record?
Answer: -3.11%

Question: For `COc1cccc(NC2c3ccccc3C(=O)N2Cc2ccccc2Cl)c1` (stereo unspecified), which inhibition is on record?
Answer: 8.87%

Question: Which inhibition does the source give for `O=C(COC(=O)c1ccc2ccccc2n1)c1ccc(F)cc1` here?
Answer: -7.45%

Question: Which inhibition does the source give for `O=C(OCc1ccc([N+](=O)[O-])cc1)c1ccc2ccccc2n1` here?
Answer: 40.4%

Question: With `O=C(O)CSc1nc2ccccc2[nH]1` as the compound, how does the inhibition read?
Answer: -9.58%

Question: With `O=C(CSc1nc2ccccc2s1)N1c2ccccc2Sc2ccccc21` as the compound, how does the inhibition read?
Answer: 1.29%

Question: With `COc1ccc(NC(=O)COC(=O)c2cc(SC)ccc2Cl)c(OC)c1` as the compound, how does the inhibition read?
Answer: 10.1%

Question: Which inhibition does the source give for `COc1ccc(C(C)(C)C)cc1NC(=O)COC(=O)c1ncc(Cl)c(Cl)c1Cl` here?
Answer: -2.28%

Question: Which inhibition does the source give for `O=C1c2cccc3c([N+](=O)[O-])ccc(c23)C(=O)N1c1nccs1` here?
Answer: -1.82%

Question: With `O=C1c2cccc3cccc(c23)C(=O)N1CC1CCCO1` (stereo unspecified) as the compound, how does the inhibition read?
Answer: 0.46%

Question: Which inhibition does the source give for `Cc1ccc(N2C(=O)c3cccc4c([N+](=O)[O-])ccc(c34)C2=O)c2cccnc12` here?
Answer: -2.68%

Question: For `O=C1c2cccc3cccc(c23)C(=O)N1c1ccccn1`, which inhibition is on record?
Answer: 2%

Question: Which inhibition does the source give for `O=C1c2ccc(Oc3cccc([N+](=O)[O-])c3)cc2C(=O)N1c1ccccn1` here?
Answer: -2.15%

Question: For `O=C1c2cccc3cccc(c23)C(=O)N1Cc1cccnc1`, which inhibition is on record?
Answer: -2.19%

Question: Which inhibition does the source give for `O=C1c2ccc3c4c(ccc(c24)C(=O)N1Cc1cccnc1)C(=O)N(Cc1cccnc1)C3=O` here?
Answer: 7.76%

Question: With `O=C1c2ccccc2C(=O)N1CC1CCCO1` (stereo unspecified) as the compound, how does the inhibition read?
Answer: -1.11%

Question: With `CCOC(=O)c1[nH]c2cc(OC)c(OC)cc2c1NC(=O)CN1CCN(C)CC1` as the compound, how does the inhibition read?
Answer: -4.7%

Question: Which inhibition does the source give for `COC(=O)CS(=O)(=O)c1ccc(C)cc1` here?
Answer: -7.54%

Question: With `CCCOC(=O)c1c(NC(=O)CCCn2nc([N+](=O)[O-])cc2C)sc(C(=O)OC)c1C` as the compound, how does the inhibition read?
Answer: -6.65%

Question: With `CCOP(=O)(OCC)C(Nc1cc(Cl)cc(Cl)c1)c1cccc(O)c1` (stereo unspecified) as the compound, how does the inhibition read?
Answer: 1.6%
